Only some compounds are listed: those with a hit (about 3.5% of all), similar ones and a draw of the others.
GPR151 ag – activates the human receptor GPR151 | PathHunter beta-arrestin GPR151 cells, luminescence | 650,000 tested, 1% active | activation, % at 11.2 µM; in the data active = activation above about 4.9%
TEAD-YAP block – TEAD-YAP interaction inhibition | HEK-TIYL cells, TEAD-Gal4/YAP UAS-luciferase luminescence | inhibition, % at 9.12 µM | 640,000 tested, 1.4% active; in the data active = inhibition above about 32%
FBW7 act – human FBW7 E3 ligase activation, primary screen | Q969H0 | AlphaScreen FBW7–phospho-cyclin E peptide binding, activator screen | normalized activity (activation), % at 26.1 µM | 650,000 tested, 0.13% active | AID 1259310; in the data active = normalized activity above about 1.9%;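 note: purified mutant Fbw7 with reduced substrate affinity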
MITF inh – blocks human microphthalmia-associated transcription factor | O75030 | AlphaScreen MITF homodimerization, bead proximity signal | inhibition, % at 2.6 µM | 650,000 tested, 0.91% active | AID 1259374; in the data active = inhibition above about 50%
Target sequence (O75030 whole entry, looked up): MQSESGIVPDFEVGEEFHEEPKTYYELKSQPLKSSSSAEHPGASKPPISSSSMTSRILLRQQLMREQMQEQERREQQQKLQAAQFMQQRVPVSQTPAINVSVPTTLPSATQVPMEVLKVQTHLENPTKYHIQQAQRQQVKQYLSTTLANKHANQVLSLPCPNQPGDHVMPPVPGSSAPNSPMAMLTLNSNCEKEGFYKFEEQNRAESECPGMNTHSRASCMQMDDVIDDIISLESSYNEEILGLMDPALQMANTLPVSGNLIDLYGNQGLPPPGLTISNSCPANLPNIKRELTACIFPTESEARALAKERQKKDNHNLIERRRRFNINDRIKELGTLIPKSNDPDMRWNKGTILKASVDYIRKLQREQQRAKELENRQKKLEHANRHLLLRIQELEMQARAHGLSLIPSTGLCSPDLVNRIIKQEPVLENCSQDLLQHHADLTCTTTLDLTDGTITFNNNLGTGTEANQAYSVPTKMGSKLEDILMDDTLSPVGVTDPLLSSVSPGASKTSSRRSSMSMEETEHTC
GPR151 confirm – confirmation of human GPR151 activators | activation, % at 11.2 µM | 6,700 tested, under 10 active | shares compounds with GPR151 ag | GPR151 PathHunter beta-arrestin cells, luminescence, 90 min; % of EA-reagent control over plate median;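 active = mean percent activation across replicates above the confirmation screen cutoff of 4.91%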
GPR119 counter – activates human GPR119 in a GPR151 counter-screen; shares compounds with GPR151 ag; GPR119 PathHunter beta-arrestin cells, luminescence, 90 min; 0 = compound-well median, 100 = enzyme-acceptor control; activation, % at 11.2 µM; 6,700 tested, 0.3% active; AID 1508611;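 active = mean percent activation in the counterscreen above 29.09%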;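 note: counterscreen on off-target GPR119 to flag nonselective hits from the GPR151 activator screen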
A number is an active result; . = inactive; / = no result given; ! = not confirmed by another sample.

SMILES	GPR151 ag	TEAD-YAP block	FBW7 act	MITF inh	GPR151 confirm	GPR119 counter
COc1ccc2c(c1)CCC(C)N2S(=O)(=O)c1ccc(C2CNC(=O)C2)cc1 (stereo not drawn)	8.3	.	.	.	.	.
CC1=C(C#N)c2nc(N)c(C#N)c(C)c2/C1=C\c1cccs1	5.4	.	.	.	.	.
CSc1cccc(N=CC2=C(O)CC(C)(C)CC2=O)c1	7.1	.	.	.	.	.
O=C(CCC1=NS(=O)(=O)c2ccccc2N1)Nc1ccccc1	6.2	.	.	.	.	.
COc1cc(C(=O)Nc2cc(C(=O)N3CCN(c4ccccc4)CC3)ccc2N2CC3CC(C2)c2cccc(=O)n2C3)cc(OC)c1OC (stereo not drawn)	5.5	.	.	.	.	.
COc1ccc(CNC(=O)CSc2nnc(NC(=O)c3ccccc3Cl)s2)cc1	6.3	.	.	.	.	.
Cc1cc(/C=C2\C(=O)NC(=O)N(C)C2=O)c(C)n1-c1ccc2ccccc2c1	.	.	.	.	/	/
Cc1nn(C)c(C)c1-c1nc(C(=O)NC2CCN(Cc3ccccc3)CC2)cs1	8.7	.	.	.	.	.
CCCCC(=O)Nc1cc(C)c(Cl)cc1OC	.	.	.	.	/	/
CCN(C(=O)CSc1nnc(-c2ccco2)o1)C1CCS(=O)(=O)C1 (stereo not drawn)	11.9	.	.	.	.	.
Nc1c(C(=O)NCCc2c[nH]c3ccccc23)sc2nc3cc4c(cc3cc12)OCCO4	.	.	.	.	/	/
CCc1cc2c(SCC(=O)Nc3sccc3C(N)=O)ncnc2s1	7.0	.	.	.	.	.
CCCN1C(=O)C(O)(CC(=O)c2ccc(Cl)s2)c2ccccc21 (stereo not drawn)	.	.	.	.	/	/
Cc1ccc(NC(=O)c2ccc(F)cc2C)cc1	5.3	.	.	.	.	.
COC(=O)c1ccccc1NC(=O)c1ccc(NC(=O)C2COc3ccccc3O2)cc1 (stereo not drawn)	.	.	.	.	/	/
COc1ccc(OC)c(NS(=O)(=O)c2ccc(C(C)(C)C)cc2)c1	.	.	.	.	/	/
COc1ccc(CNc2ccc3ncc(-c4ccc(O)c(OC)c4)n3n2)cc1	.	.	.	.	/	/
O=C(O)Cc1c(-c2ccccc2)c2cc(Br)ccc2[nH]c1=O	.	.	.	.	/	/
Cc1ccc(S(=O)(=O)NC(=O)N2c3ccccc3CCc3ccccc32)cc1	7.4	.	.	.	.	.
COc1cc(NC(=O)c2ccccc2Cl)ccc1NC(=O)C(C)C	10.2	.	.	.	.	.
CNC(=O)/C(=C\c1ccc([N+](=O)[O-])cc1)NC(=O)c1ccco1	.	.	.	.	/	/
CCc1noc(C)c1C(=O)OCC(=O)Nc1cc(C)on1	5.3	.	.	.	.	.
Nc1nnc(SCC(=O)Nc2nnc(SCC(=O)Nc3ccc(Cl)c(Cl)c3)s2)s1	.	.	.	.	/	/
CCOc1ccc(S(=O)(=O)Nc2cccc(-c3ccc4nncn4n3)c2)cc1	9.8	39	.	.	.	.
Cc1ccc(CNCc2ccco2)cc1	7.0	.	.	.	.	.
SMILES	GPR151 ag	TEAD-YAP block	FBW7 act	MITF inh	GPR151 confirm	GPR119 counter
CC(C)(C)CC(=O)NCCCS(=O)(=O)N1CCN(c2ccc(F)cc2)CC1	6.6	.	.	.	.	.
COc1cccc(OC)c1OCC(O)CN1CCN(c2ccccn2)CC1 (stereo not drawn)	.	.	.	.	/	/
CCC(=O)N1c2ccccc2NC2=C(C(=O)CC(C)(C)C2)C1c1ccc(Cl)cc1 (stereo not drawn)	5.1	.	.	.	.	.
CCOC(=O)C1=C(C)NC2=C(C(=O)CC(C)(C)C2)C1c1ccc(OC)c(OC)c1OC (stereo not drawn)	12!	.	.	.	.	.
Cc1ncc(CO)c2c1Oc1nc(-c3ccc(Cl)cc3)nc(SCC(N)=O)c1C2	.	.	.	.	/	/
CC(=O)N1CCN(Cc2cc(C)ccc2C)CC1	.	.	.	.	/	/
CN(Cc1ccccc1)S(=O)(=O)c1ccc(NS(C)(=O)=O)cc1	5.7	.	.	.	.	.
COc1ccc(OC)c(-c2cc(C(=O)N/N=C/c3c(C)nn(-c4ccccc4)c3C)[nH]n2)c1	5.2	.	.	.	.	.
COc1ccc(/C=C2/SC(=Nc3ccc(O)cc3)NC2=O)cc1	5.0	.	.	.	.	.
N#C/C(=C\c1cccs1)C(=O)Nc1ccc([N+](=O)[O-])cc1Br	6.4	.	.	.	.	.
CC(C)(C)C(=O)NC1(C(F)(F)F)NC(=O)N(c2ccccc2F)C1=O (stereo not drawn)	6.6	.	.	.	.	.
O=C(N/N=C/c1cc(Cl)ccc1O)c1ccccc1[N+](=O)[O-]	.	.	.	.	/	/
O=C(CSc1nnc(CNc2ccc(F)cc2)o1)N1CCCCC1	.	.	.	.	/	/
CCC(C)C1N=C2c3ccccc3N=C(SCC(=O)N3CC(C)CC(C)C3)N2C1=O (stereo not drawn)	12	.	.	.	.	.
FC(F)(F)c1cccc(CNc2ncnc3nc(Nc4ccc(N5CCOCC5)cc4)[nH]c23)c1	7.1	.	.	.	.	.
O=C(CN(C(=O)c1ccco1)c1ccc(Cl)cc1)NCc1ccc(F)cc1	.	.	.	.	/	/
COc1ccc(/C=N/Nc2nnc3c(n2)[nH]c2ccc(Br)cc23)c(O)c1	.	.	.	.	/	/
COc1ccc(S(=O)(=O)n2nc(C)cc2C)cc1	5.0	.	.	.	.	.
COc1ccc(SCC(=O)Nc2ccc3sccc3c2)cc1	.	.	.	.	/	/
c1ccc(-n2cnc3c(Nc4ccc(N5CCOCC5)cc4)nc(Nc4ncccn4)nc32)cc1	.	.	.	.	/	/
COc1ccc(C2C(C#N)=C(NC(=O)c3ccccc3OC)Oc3c2ccc2ccccc32)cc1OC (stereo not drawn)	.	.	.	.	/	/
COc1ccc(NC(=O)c2ccccc2NC(=O)c2ccccc2[N+](=O)[O-])cc1	.	.	.	.	/	/
CCSc1nnc2c(n1)OC(c1ccccc1Cl)Nc1ccccc1-2 (stereo not drawn)	.	.	.	.	/	/
CCN1CCCC1CNC(=O)NC1CC(=O)N(c2ccc(C)c(C)c2)C1 (stereo not drawn)	7.0	.	.	.	.	.
CCN(CC)c1c(-c2ccccc2)c2cc(Br)ccc2[nH]c1=O	5.9	.	.	.	.	.
CCOc1ccc(NC(=O)c2c(NC(=O)CC)sc3c2CCCCC3)cc1	.	.	.	.	/	/
COCC(C)NC(=O)c1cnc2scc(-c3ccc(Cl)s3)n2c1=O (stereo not drawn)	.	.	.	.	/	/
COCCNc1nc(-c2ccccc2)nc2ccccc12	.	.	.	.	/	/
COc1ccc(C(=O)Nc2cc(C(=O)NCc3cccc(Cl)c3)ccc2N2CC3CC(C2)c2cccc(=O)n2C3)cc1 (stereo not drawn)	.	.	.	.	/	/
Cc1ccc(-n2cc(-c3ccccc3)c3c(N4CCOCC4)ncnc32)cc1Cl	.	.	.	.	/	/
